Source: PubChem BioAssay AID1851 (National Center for Advancing Translational Sciences (NCATS), 2009)
The whole screen tested about 16,000 compounds, of which about 4,000 (25%) were called active. Another 26% or so got no clear call; they are omitted. Calls come from the whole dose curve; as a rule, active = well fitted curve in the direction sought with a large enough effect; inconclusive = small, poorly fitted or top-dose-only effect, or effect the other way; inactive = no such curve, though single readings can be large or run the other way. Not all results are given here.

Target: Cytochrome P450 2C9 (Homo sapiens) (UniProt P11712)
Sequence (P11712 whole entry, looked up): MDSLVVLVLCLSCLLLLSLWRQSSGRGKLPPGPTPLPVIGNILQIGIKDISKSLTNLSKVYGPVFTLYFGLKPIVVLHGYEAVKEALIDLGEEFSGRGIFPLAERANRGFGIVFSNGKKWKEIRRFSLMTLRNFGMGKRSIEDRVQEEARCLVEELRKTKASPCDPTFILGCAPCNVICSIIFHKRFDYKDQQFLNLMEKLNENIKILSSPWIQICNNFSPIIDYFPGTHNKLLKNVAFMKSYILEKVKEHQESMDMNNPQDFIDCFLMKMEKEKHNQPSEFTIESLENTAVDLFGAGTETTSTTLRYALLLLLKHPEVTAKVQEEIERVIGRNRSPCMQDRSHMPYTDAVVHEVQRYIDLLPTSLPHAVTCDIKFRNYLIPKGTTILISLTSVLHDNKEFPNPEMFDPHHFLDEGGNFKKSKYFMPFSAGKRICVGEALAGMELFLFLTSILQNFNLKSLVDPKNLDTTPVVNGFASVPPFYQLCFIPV
Assay: Cytochrome panel assay with activity outcomes
Conditions: recombinant CYP, pro-luciferin dealkylation, luminescence, p450-cyp2c9; series mostly up to 57.1 µM; activity, negative = inhibition: at the top concentration
% is set by controls: 0 for no effect and ±100 for the full control effect.

SMILES | activity, negative = inhibition | AC50
CC1=C(C)/C(=N\OC(=O)/C=C/c2ccccc2)C=CC1=O | 10.2% (inactive) | 
c1ccc(CNc2ncncc2-c2cccnc2)cc1 | -3.05% [at 2.29 µM] (inactive) | 
CCN(CC(=O)Nc1ccc([N+](=O)[O-])cc1OC)c1ccccc1 |  | 2.82 µM (active)
COc1cccc(CNc2ccc(F)c(Cl)c2)c1O |  | 2.82 µM (active)
O=C(O)c1cc2ccccc2c(S(=O)(=O)O)c1O | 10.7% [at 11.4 µM] (inactive) | 
CC(C)CC1CC(=O)OC1(C)C(=O)CSc1nc2ccccc2s1 (stereo not drawn) |  | 28.2 µM (active)
C[C@@H](c1ccccc1)N1C(=O)[C@H]2[C@@H]3[C@H](O)[C@H](O)CC(=O)[C@H]3CC[C@H]2C1=O | -15.7% [at 11.4 µM] (inactive) | 
COc1ccccc1N1CCN(C[C@@H](O)COc2cccc3ccccc23)CC1 | 18.2% [at 25.6 µM] (inactive) | 
N#Cc1ccccc1Sc1ccccc1N |  | 5.01 µM (active)
COC(=O)C1=C(C)OC(N)=C(C#N)C1c1cc(OC)ccc1OC (stereo not drawn) |  | 5.01 µM (active)
CCc1nnc(NS(=O)(=O)c2ccc(N=Cc3c(C)[nH]n(-c4ccc(C)cc4)c3=O)cc2)s1 |  | 8.91 µM (active)
c1ccc(C2=NN[C@@H]3c4ccccc4-c4ccccc4N3C2)cc1 | 6.37% [at 11.4 µM] (inactive) | 
C[C@@H](c1ccccc1)N1C(=O)[C@H]2[C@H]3[C@H](O)[C@H](O)C/C(=N/OCc4ccccc4)[C@H]3CC[C@@H]2C1=O | -20.1% [at 11.4 µM] (inactive) | 
COC(=O)c1c(NC(C)=O)sc(Cc2ccccc2)c1C |  | 10 µM (active)
Cn1c(=O)n(C)c2cc([N+](=O)[O-])c(N3CCN(C(=O)c4ccccc4Cl)CC3)cc21 | 3.49% (inactive) | 
O=C1/C(=N\O)Cc2ccccc21 | -18.6% (inactive) | 
NC(N)=NC(N)=Nc1ccccc1 (tested in a mixture with another compound) | -12.4% [at 11.4 µM] (inactive) | 
O=C(Nc1cnc2ccccc2c1)c1cccc(-n2cnnn2)c1 | -14.6% (inactive) | 
CCS(=O)(=O)c1ccc(C(=O)Nc2ccccc2)c(Cl)c1Cl |  | 10 µM (active)
COc1cc(OC)c(C2N(c3cc(C)on3)C(=O)C3CCCN32)cc1OC (stereo not drawn) | 12.9% (inactive) | 
Cc1ccc(C(C(=O)NCc2ccco2)N(C(=O)CNC(=O)c2cccs2)c2ccc(C)cc2)cc1 (stereo not drawn) | -21.2% (inactive) | 
CCOC(=O)c1ccc(NC(=O)C2(c3ccc(OC)cc3)CCOCC2)cc1 |  | 5.62 µM (active)
C/C(=C\C1CCCCC1)C(NC(=O)c1ccc(C(F)(F)F)cc1)c1ccc(-c2ccccc2)cc1 (stereo not drawn) | 17.2% (inactive) | 
COCCNc1ncnc2ccc(-c3ccc(C(=O)N(C)C)cc3)cc12 | -1.35% [at 2.29 µM] (inactive) | 
Nc1nc2c(c(=O)[nH]1)N(C=O)[C@H](CNc1ccc(C(=O)N[C@@H](CCC(=O)O)C(=O)O)cc1)CN2 | 5.94% [at 25.6 µM] (inactive) | 

SMILES | activity, negative = inhibition | AC50
C#C[C@H](N)CCC(=O)O | 13.6% (inactive) | 
O=C(NCc1ccc2c(c1)OCO2)C1CC(=O)N(C2CCCC2)C1 (stereo not drawn) | -25% (inactive) | 
COc1cccc(Nc2ncc3nc(-c4ccccc4)c(=O)n(C)c3n2)c1 | -3.42% (inactive) | 
ClC(Cl)(Cl)C(N1CCN(c2ccccc2)CC1)N1CCN(c2ccccc2)CC1 | 18.4% [at 11.4 µM] (inactive) | 
Cc1ccc(C)c(NC(=O)Cn2nnc(C(=O)NCc3cccs3)c2N)c1 | -22% (inactive) | 
C[C@H](CCC(=O)NCC(=O)O)[C@H]1CC[C@H]2[C@H]3[C@@H](C[C@@H](O)[C@]12C)[C@]1(C)CC[C@H](O)C[C@@H]1C[C@@H]3O | -14.1% [at 25.6 µM] (inactive) | 
c1cc(NNc2cccc(-c3nn[nH]n3)c2)cc(-c2nn[nH]n2)c1 | -4.17% [at 11.4 µM] (inactive) | 
CCCOc1ccc(-c2nc(N)n[nH]2)cc1 | -24.8% (inactive) | 
CCOC(=O)N/N=C\c1ccc([N+](=O)[O-])o1 | 18.8% (inactive) | 
COc1ccc(O[C@H]2C=C[C@@H](c3ccccc3)O[C@H]2COC(=O)CC/C(C)=N\OC[C@@H](O)[C@H]2O[C@H]3OC(C)(C)O[C@H]3[C@@H]2O)cc1 |  | 1.58 µM (active)
CC(=O)OC[C@@H]1O[C@@H](O/N=C2/C[C@@H](O)[C@@H](O)[C@@H]3[C@@H]4C(=O)N(c5cccc(Oc6ccccc6)c5)C(=O)[C@H]4CC[C@H]23)[C@H](OC(C)=O)[C@H](OC(C)=O)[C@@H]1OC(C)=O | 1.66% [at 11.4 µM] (inactive) | 
COc1c(/C=N/Nc2nc(N3CCCCC3)nc(N3CCCCC3)n2)cccc1[N+](=O)[O-] | -38.8% (inactive) | 
O=C(c1cccc(F)c1)N1CCC2(CCN(Cc3cc(C(F)(F)F)cc(C(F)(F)F)c3)CC2)CC1 | -1.07% (inactive) | 
CCCCCC/C(C)=C1/SC(=S)NC1=O |  | 5.01 µM (active)
COc1ccc(N2CCN(C(CNC(=O)C3CCCCC3)c3cccnc3)CC2)cc1 (stereo not drawn) | -14.1% (inactive) | 
CC(C)=CCC/C(C)=C/CO/N=C1/C[C@@H](O)[C@@H](O)[C@@H]2[C@@H]3C(=O)N(Cc4ccc5c(c4)OCO5)C(=O)[C@H]3CC[C@@H]12 | -23.6% [at 11.4 µM] (inactive) | 
CC(=O)NC(Cc1ccc(F)cc1)C(=O)O (stereo not drawn) | 7.48% (inactive) | 
Cc1ccc(NC(=O)/C(=C/c2cccc([N+](=O)[O-])c2)NC(=O)C2CCCCC2)c(C)c1 | -13.7% (inactive) | 
CCC/C=C(\CCC)C(NC(=O)Cc1ccccc1)c1ccc(C(=O)OC)cc1 (stereo not drawn) |  | 10 µM (active)
O=C(c1csnn1)N1CCC2(CCN(Cc3nccs3)CC2)CC1 | 2.1% (inactive) | 
COc1ccc(C(Cl)=C(c2ccc(OC)cc2)c2ccc(OC)cc2)cc1 | 12.9% [at 25.6 µM] (inactive) | 
O=c1[nH]c2cc(Cl)ccc2c(O)c1-c1cccc(Oc2ccccc2)c1 | -21.6% (inactive) | 
CSc1cccc(NC(=O)OC2CCCCCCCCCCC2)c1 | -17.7% [at 11.4 µM] (inactive) | 
CS(=O)(=O)Nc1cccc(-c2ccc3ncnc(N4CCOCC4)c3c2)c1 | -1.72% [at 2.29 µM] (inactive) | 
Cc1noc(C)c1-c1nc(N(C)C)c2ccccc2n1 | 27.2% [at 2.29 µM] (inactive) | 

SMILES | activity, negative = inhibition | AC50
CNCC[C@H](Oc1ccccc1C)c1ccccc1 | -19.6% (inactive) | 
N#CC1=C(SCC(N)=O)NC2=C(C(=O)c3ccccc32)C1c1ccc(Cl)cc1 (stereo not drawn) |  | 6.31 µM (active)
Cc1nn(Cc2c(F)c(F)c(F)c(F)c2F)c(C)c1NC(=O)c1cccc(COc2ccc(Cl)cc2)c1 |  | 2.82 µM (active)
c1cc(-c2sc(-c3ccncc3)c(-c3ccncc3)c2-c2ccncc2)ccn1 |  | 2 µM (active)
O=C(c1ccccc1)[C@@H]1O[C@H]1c1ccc(-c2ccccc2)cc1 |  | 12.6 µM (active)
O=c1cnc2cnc(Oc3ccccc3)nc2n1Cc1ccc(F)cc1 |  | 15.8 µM (active)
CC(C)C(=O)Nc1cc2c(cc1C(=O)c1ccccc1)OCCO2 |  | 8.91 µM (active)
O=C(CN(C(=O)CSc1nc2ccccc2o1)c1cccc(F)c1)NC1CCCCC1 |  | 2.24 µM (active)
O=C(c1cc(O)c(O)c([N+](=O)[O-])c1)c1ccccc1F |  | 1.26 µM (active)
CNc1ncncc1-c1ccccc1C(F)(F)F | 4.51% [at 2.29 µM] (inactive) | 
Nc1ccc(CCNc2ncnc3c2ncn3[C@@H]2O[C@@H](CO)[C@H](O)[C@@H]2O)cc1 | -10.3% (inactive) | 
O=C(NCc1cccnc1)c1sc2cc(Cl)ccc2c1Cl |  | 10 µM (active)
Cc1nn(CC(O)COc2ccc3c(c2)CCC3)c(C)c1Br (stereo not drawn) | -23.7% (inactive) | 
ON(CCc1ccccn1)Cc1ccccc1 | -2.37% [at 11.4 µM] (inactive) | 
NCCCCN | 14.3% (inactive) | 
O=C1CCC[C@@H](C(C(=O)OCc2ccccc2)C(=O)OCc2ccccc2)C1 |  | 3.16 µM (active)
Nc1nc2c(nc(Br)n2[C@@H]2O[C@H]3COP(=O)(O)O[C@@H]3[C@H]2O)c(=O)[nH]1 | -6.44% (inactive) | 
Cc1noc(C)c1C(=O)N1CCC2(CCCN(c3ccncc3)C2)CC1 | 9.67% (inactive) | 
CCOC(=O)CCCc1c[nH]c2ccccc12 |  | 7.94 µM (active)
COc1cc(NC(=S)Nc2ccc(S(=O)(=O)N3CCOCC3)cc2)cc(OC)c1OC |  | 15.8 µM (active)
c1ccc2c(c1)ncn2-c1ccc(-c2ccnc(-c3ccncc3)n2)cc1 |  | 0.224 µM (active)
COc1c2c(nc3ccccc13)O[C@@H]([C@@](C)(O)CO)C2 | -7.31% (inactive) | 
CC(=O)NCCNc1cc(-c2ccccc2CN(C)C)ncn1 | 10% [at 2.29 µM] (inactive) | 
CN(C)C[C@H]1CCC2=C(C1=O)C(c1ccc(Cl)c(Cl)c1)C1=C(CC[C@H](CN(C)C)C1=O)O2 | -1.08% [at 11.4 µM] (inactive) | 
CNNCc1ccc(C(=O)NC(C)C)cc1 | -25.5% [at 25.6 µM] (inactive) | 

SMILES | activity, negative = inhibition | AC50
Cc1ccc(C(C(=O)NC2CCCCC2)N2CCN(C(=O)c3ccco3)CC2)cc1 (stereo not drawn) | -17.6% (inactive) | 
NC(=O)C1CCN(C(=O)CN2C(=O)c3ccccc3S2(=O)=O)CC1 | 1.61% (inactive) | 
O=C(O)[C@@H]1CCCN1Cc1cc2ccccc2c2ccccc12 | -0.145% [at 11.4 µM] (inactive) | 
Cc1cc(C)n(-c2nc(NC(C)C)nc(NC(C)C)n2)n1 | -25.2% (inactive) | 
Cc1nc2ncnn2c(C)c1CCC(=O)N1CCN(C(=O)c2ccco2)CC1 | -6.62% (inactive) | 
CCCCC#Cc1ccccc1CC(=O)Nc1ccccc1 |  | 2.51 µM (active)
COc1ccc(CCNC(=O)c2nnn(CC(=O)Nc3ccccc3C)c2N)cc1OC |  | 15.8 µM (active)
NCC(=O)Nc1ccccc1 | 17% [at 11.4 µM] (inactive) | 
COC(=O)[C@@]1(Cc2ccc(F)cc2)[C@H]2c3cc(C(=O)N(C)C)n(CCCNc4ccc(C(F)(F)F)cc4Cl)c3C[C@H]2CN1C(=O)c1ccccc1 |  | 20 µM (active)
CCOc1ccc(N=C2NC(=O)C(CC(=O)O)S2)cc1 (stereo not drawn) | -15.7% (inactive) | 
COC(=O)c1cc(/C=C/c2ccccc2)on1 | -25.8% (inactive) | 
C/C(=N\Nc1nnc(-c2ccccc2)c(-c2ccccc2)n1)c1cccc([N+](=O)[O-])c1 |  | 20 µM (active)
Cc1cc(C2(c3cc(C)c(O)c(C(=O)O)c3)OS(=O)(=O)c3ccccc32)cc(C(=O)O)c1O | 14.9% [at 11.4 µM] (inactive) | 
Cc1cc(C2C(C#N)=C(N)OC3=C2C(=O)CC(C)(C)C3)c(C)s1 (stereo not drawn) |  | 7.08 µM (active)
Oc1ccc2ccccc2c1C=NCc1c(O)ccc2ccccc12 | -2.74% [at 11.4 µM] (inactive) | 
CN(Cc1ccco1)c1nc(-c2ccc3c(c2)OCO3)nc2ccccc12 | -18.1% [at 2.29 µM] (inactive) | 
COCC(=O)N1CCC2(CC1)CN(C(=O)Nc1cccc(F)c1)C2 | -3.38% (inactive) | 
O=C(Nc1nnc(SCc2ccc(Cl)cc2)s1)c1ccco1 |  | 0.562 µM (active)
Cn1cccc1C(=O)N1CCC2(CCN(Cc3nccs3)CC2)CC1 | -0.0603% (inactive) | 
CCOCc1cnc(C)nc1NCC(=O)c1c(C)[nH]c2ccccc12 | 2.81% (inactive) | 
Cc1ccccc1-c1cc(-c2ccccc2O)on1 |  | 8.91 µM (active)
CC(C)c1cccc2c([Si](C)(C)C)c3c(nc12)-c1cccc(=O)n1C3 |  | 2 µM (active)
CCCCNC(=O)NS(=O)(=O)c1ccc(C(=O)OC(C)C)o1 |  | 2.82 µM (active)
